# Assay outcomes (PubChem)
# ELG1 repair inh: qHTS screen for small molecules that inhibit ELG1-dependent DNA repair in human embryonic kidney (HEK293T) cells expressing luciferase-tagged ELG1; HEK293T ELG1-luciferase reporter, luminescence, 16 h; DNA damage induced by 5-fluorouridine; Potency, µM (series often up to 46.1 µM), for the others: top-dose activity change, negative = inhibition, hits mostly inhibitors; 330,000 tested, 2.3% active; also: potency is read from the fitted curve at half-maximal effect; nearly all actives have a fitted effect of over 55% in size
#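 HEK293T cells expressing luciferase-tagged ELG1 (2,000/well) received 5-Fluorouridine plus compound or DMSO for 16 hr at 37 °C. Luciferase was read by ONE-Glo luminescence after 30 min at room temperature.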
# IL-1B inflam inh: qHTS for Inhibitors of Inflammasome Signaling: IL-1-beta AlphaLISA Primary Screen; THP-1 LPS/ATP IL-1B secretion, AlphaLISA, 16 h; hits give low values; activity change, % at 57.5 µM; 360,000 tested, 4.7% active; AID 743279, 2014; in the data active = activity change below about -50%; inconclusive = mostly about -30% to -49%
#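 Secreted IL-1B measured by AlphaLISA bead assay after 16 h compound exposure of THP-1 cells; compounds (final up to 57.5 uM) added 1 h before LPS (250 ng/mL) and ATP (1.25 mM) stimulation; lower signal means less secretion.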
# TDP1 cell noCPT: qHTS for Inhibitors of human tyrosyl-DNA phosphodiesterase 1 (TDP1): qHTS in cells in absence of CPT | DT40 Tdp1-/- hTDP1 cells, no CPT, ATP luminescence, 48 h | Potency, µM (series often up to 46.2 µM), for inactives: at the top dose activity change, negative = growth inhibition, most hits filed as inhibitors | 420,000 tested, 15% active | AID 686978, 2013; also: potency is read from the fitted curve at half-maximal effect; nearly all actives have a fitted effect of over 55% in size
#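 Growth of hTDP1-complemented DT40 Tdp1-knockout cells is measured by ATP luminescence after at least 48 hr compound exposure at 37 °C, with DMSO substituting for the 20 nM CPT used in the parallel screen.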
# RORg inh: qHTS for inhibitors of ROR gamma transcriptional activity | Nuclear receptor ROR-gamma (Mus musculus), P51450 | AID 2551, 2010 | Potency, µM (doses to about 53.6 µM), inactives show top-dose activity change, negative = inhibition, most hits filed as inhibitors | Drosophila S2 Gal4-RORgamma UAS-luciferase reporter, 20 h | 310,000 tested, 5.4% active; also: potency is read from the fitted curve at half-maximal effect; nearly all actives have a fitted effect of over 60% in size
# Target sequence (P51450 whole entry, looked up, the tested form may be a part): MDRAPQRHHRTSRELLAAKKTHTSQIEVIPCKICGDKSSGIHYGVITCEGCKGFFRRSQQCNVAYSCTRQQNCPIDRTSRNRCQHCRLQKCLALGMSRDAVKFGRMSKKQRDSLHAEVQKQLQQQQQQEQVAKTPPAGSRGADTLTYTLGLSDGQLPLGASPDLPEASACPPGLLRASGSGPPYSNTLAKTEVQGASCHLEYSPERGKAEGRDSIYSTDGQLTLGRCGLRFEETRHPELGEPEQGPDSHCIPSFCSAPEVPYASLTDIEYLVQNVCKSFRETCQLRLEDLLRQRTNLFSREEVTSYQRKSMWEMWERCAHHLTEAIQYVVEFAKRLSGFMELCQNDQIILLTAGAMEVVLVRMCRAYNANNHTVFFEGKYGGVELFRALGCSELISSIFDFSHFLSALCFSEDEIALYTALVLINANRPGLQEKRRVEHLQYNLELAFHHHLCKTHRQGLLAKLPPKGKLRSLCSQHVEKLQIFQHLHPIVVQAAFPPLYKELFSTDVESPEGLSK
#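 Stably transfected Drosophila Schneider cells are the test system, with ROR gamma fused to Gal4 and luciferase under UAS control; luminescence is read after 20 hr of 700 uM copper sulfate induction at ambient temperature.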
# TDP1 cell CPT: qHTS for Inhibitors of human tyrosyl-DNA phosphodiesterase 1 (TDP1): qHTS in cells in presence of CPT; Potency, µM (titrated, usually from 46.2 µM), without a hit: at the top dose activity change, negative = growth inhibition, actives largely listed as inhibitors; chicken DT40 Tdp1-/-;hTDP1 cells + 20 nM CPT, ATP luminescence, 48 h; 420,000 tested, 12% active; also: potency is read from the fitted curve at half-maximal effect; nearly all actives have a fitted effect of over 55% in size
#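 Chicken DT40 Tdp1-/- cells stably complemented with human TDP1 were seeded at 400 cells/well in medium containing 20 nM camptothecin, exposed to pin-transferred compounds, and grown at 37 °C for at least 48 hr. Viability was read as ATP luminescence.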
# VP16 counter: VP16 counterscreen qHTS for inhibitors of ROR gamma transcriptional activity; Drosophila S2 Gal4-VP16 UAS-luciferase, luminescence, 20 h; Potency, µM (series often up to 53.6 µM), for the others: at the highest dose activity, negative = inhibition, actives largely listed as inhibitors; 310,000 tested, 3.5% active;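 also: Gal4-VP16 expression switched on by copper sulfate through the metallothionein promoter; potency is read from the fitted curve at half-maximal effect; nearly all actives have a fitted effect of over 50% in size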
# * marks the source's active call; other numbers are inactive results; ? = inconclusive; nt = no result shown; [ ] = remark or other dose. In the library only some 21% were active in any assay of this set; here they are far more common. Unless noted, calls follow the shape of the dose curve; as a rule, active = well fitted curve in the direction sought with a large enough effect; inconclusive = small, poorly fitted or top-dose-only effect, or another doubt; inactive = no such curve, though single readings can be large; an effect the other way counts as inactive or inconclusive. % is scaled to controls: 0 for no effect and ±100 for the full control effect.
SMILES,ELG1 repair inh,IL-1B inflam inh,TDP1 cell noCPT,RORg inh,TDP1 cell CPT,VP16 counter
Cc1cccc(NC(=O)C2CCCN2S(=O)(=O)c2ccc3nc(-c4ccccc4)[nH]c3c2)c1 (stereo not drawn),nt,nt,18µM*,nt,?,nt
Cc1ccc(-c2nnc(SCc3ccc(C#N)cc3)n2Cc2ccco2)cc1,-11%,-17,?,?,26µM*,-26%
Cc1ccc(NC(=O)CCCN2C(=S)NC(C)(C)CC2C)cc1 (stereo not drawn),-6%,-3,-12%,13µM*,1%,?
CCOC(=O)c1ccc(NC(=O)c2nc[nH]c2C(=O)NC[C@H](C)O)cc1,nt,-13,?,nt,-9%,nt
O=C(NCC(=O)N1CCN(Cc2c(F)cccc2Cl)CC1)c1cccs1,nt,-14,?,nt,-18%,nt
CCOc1ccc2nc(Cl)c(C3CC(c4ccc(OC)cc4)=NN3S(C)(=O)=O)cc2c1 (stereo not drawn),nt,nt,16µM*,nt,8.2µM*,nt
COc1cc(=O)n2c(c1C(=O)NCc1ccc3c(c1)OCO3)CCN(C(=O)c1ccccc1F)CC2,nt,nt,-15%,nt,4%,nt
O=C(Nc1cccc(Cl)c1)c1ccc2c(=O)n3c(nc2c1)CCCCC3,?,-74*,?,26%,23µM*,0%
CCCNC(=O)N1N=C(c2ccc(N)cc2)c2cc3c(cc2[C@H]1C)OCO3,nt,nt,-17%,34%,10%,-5%
CCOc1ccccc1NS(=O)(=O)c1ccc2c(c1)CC(C)N2C(=O)C1CCC1 (stereo not drawn),nt,nt,15µM*,nt,23µM*,nt
COc1ccc(NC(=O)C2CCCN(S(C)(=O)=O)C2)cc1OC (stereo not drawn),4%,3,11%,-14%,16%,-6%
COc1ccc(-c2nc3cnc(N4CCOCC4)nc3n(C[C@H]3CCCO3)c2=O)cc1,nt,nt,28%,-9%,4%,5%
CCNC(=O)c1ccc(C23CC4CC(CC(C4)C2)C3)o1,-4%,14,15µM*,-13%,?,3%[10 µM]
Cc1cc(C)c2c(CN3CCN(C)CC3)cc(=O)oc2c1,2%,-4,-7%,-35%,-10%,1%
COc1ccc(CN2CCC(C(=O)c3ccc(Cl)cc3)CC2)cc1,-15%,-27,16µM*,23%[1.91 µM],23µM*,-9%
C/C(=N\NC(=S)NCc1ccccc1)c1cccc(Br)c1,-19%,-14,21µM*,?,15µM*,2%
COc1ccccc1N1CCN(CCN(C(=O)C2CCCCC2)c2ccccn2)CC1,?,8,23µM*,nt,?,nt
CCOc1ccc(NC(=O)CN(C)C(=O)c2c(-c3ccccc3)noc2C)cc1OCC,-7%,-3,?,nt,4%,nt
CCNC(=S)N1CCN(c2cccc(C(F)(F)F)c2)CC1,-12%,-25,13µM*,?,15µM*,-10%
COc1ccc(NC(=O)CC2SC(=O)NC2=O)cc1 (stereo not drawn),?,-5,5.8µM*,11µM*,2.3µM*,13µM*
CC(=O)C(Cc1cccc(F)c1)(Cc1cccc(F)c1)C(C)=O,-9%,-13,-7%,33%,-16%,-7%
Cc1cc(C(=O)CSc2nnnn2-c2ccc(O)cc2)c(C)n1Cc1ccc2c(c1)OCO2,18µM*,-8,?,8%,?,?
